Data published in the OligoGym collection.

molecular target: AIG1; assay: pooled miR-30 sensor sort-seq; sequence = guide strand; details: shRNA
Also: reference of the scale not given here.

| Sequence | sensor-assay potency score (higher = more potent) |
| --- | --- |
| TTGGAAACAACTGTATTCTATG | -0.738 |
| TTCGGGTATATCATCTCTCTGT | -0.249 |
| TAATATAAAGGGCAGAACCGTC | -1.19 |
| TAGAGCAGTAAGACAGCAGGAT | 0.285 |
| TTAAGATGGTTGTAGACCCAAA | -0.997 |

molecular target: AK1; assay: as above; details: shRNA

| Sequence | sensor-assay potency score (higher = more potent) |
| --- | --- |
| TACAGCAGCAGTGTGGGCTGTC | 0.332 |
| TAGCCATCAATCAGGAAGCCTT | -0.92 |
| TCATTGTCGTCCACACGCCCGC | -0.841 |
| TTTGATGGTCTCCTCATTGTCG | -0.362 |
| ATTGTCGTCCACACGCCCGCTG | -0.347 |
| TGCACGATCTTCTCACACTGGG | -0.837 |
| TCCACATACAGCAGCAGTGTGG | -1.37 |
| ATGATTTCCGACAGCTTCTTGC | -1.06 |
| TGTAATAGGTCTCCAGCCGCTT | -0.437 |
| TACTTCTGCACGATCTTCTCAC | 0.346 |
| TTTGGAAGTATTGACTTTGGCC | -0.356 |
| TAATAGGTCTCCAGCCGCTTTT | -1.38 |
| TTGTAATAGGTCTCCAGCCGCT | -0.883 |
| TGTCTCCAGTGGAACCAGCTGC | -0.761 |
| TTGACCTTGCGCACAATGCCAC | -0.47 |
| TCGCTCAAACTCTTCTCCTTGC | -0.418 |
| TGCGTCCACATACAGCAGCAGT | -1.67 |
| TTGATGGTCTCCTCATTGTCGT | -0.675 |
| TTGTCGTCCACACGCCCGCTGG | -1.2 |
| TGATGGTCTCCTCATTGTCGTC | -1.72 |
| TTGACTTTGGCCACCATGGCAT | -0.482 |
| TCCAACACTGTCTCCAGTGGAA | -1.08 |
| TTTCCGACAGCTTCTTGCCCCT | -0.367 |
| TTCTCCTTGCTGCACCTCCCGC | -1.57 |

molecular target: AKR1A1; assay: as above; details: shRNA

| Sequence | sensor-assay potency score (higher = more potent) |
| --- | --- |
| TTGATGTTCTGAAGGATTCGAG | -0.236 |
| TACCTGACCAGGCTCACTCTTC | -0.753 |
| TTAACAGCTGCTTTTACCTGAC | -0.112 |
| TTAGCTGCTTCATCTCTTCTGG | -0.107 |
| TAGTGGGTGGAGTCGTAGCATA | -1.36 |
| TAAAGGTGAAGTCAAACACCTT | -1.29 |
| TAAGGGCATACTTAACAGCTGC | -0.729 |
| TATAGTCCCATCAGCATTCTTG | -0.715 |
| TGTCACAAACAGCTCCTCCCGA | -0.337 |
| TTGGATGTCACAAACAGCTCCT | 0.145 |
